Measurements: ChEMBL document CHEMBL1157539, “Thousands of chemical starting points for antimalarial lead identification” (Nature, 2010)

Tests used:
Format in all cases: functional
[1] = test system: Plasmodium falciparum; assay: GSK_TCMDC: Inhibition of Plasmodium falciparum 3D7 in whole red blood cells, using parasite LDH activity as an index of growth. Test compounds present at 2uM
[2] = test system: Plasmodium falciparum; assay: GSK_TCMDC: Inhibition of Plasmodium falciparum Dd2 in whole red blood cells, using parasite LDH activity as an index of growth. Test compounds present at 2uM
[3] = test system: HepG2; assay: GSK_TCMDC: Percent inhibition of human HepG2 cell line. Test compounds present at 10uM.

COc1ccc(Cn2c(=O)[nH]c3cc(C(=O)NC4CCN(Cc5ccccc5)CC4)ccc3c2=O)cc1
Inhibition [1]: 97%
Inhibition [2]: 45%
Inhibition [3]: 10%

Fc1ccc2c(NN=Cc3ccc(Cl)cc3)ccnc2c1
Inhibition [1]: 100%
Inhibition [2]: 99%
Inhibition [3]: 7%

COc1ccc2c(c1)[nH]c1c(/C=C/c3ccc([N+](=O)[O-])cc3)nccc12
Inhibition [1]: 100%
Inhibition [2]: 63%
Inhibition [3]: 4%

CC(Cc1ccc(OCCN2CCN(c3ccc(Cl)cc3)CC2)cc1)NCC(O)c1cccc(C(F)(F)F)c1.Cl (configuration not stated)
Inhibition [1]: 99%
Inhibition [2]: 96%
Inhibition [3]: 97%

Cc1ccc(CCC(C)NCC(O)c2cccc(Cl)c2)cc1 (configuration not stated)
Inhibition [1]: 97%
Inhibition [2]: 97%
Inhibition [3]: 2%

COc1ccc(CCn2c(=N)c(C(=O)NCc3ccc(C)cc3)cc3c(=O)n4ccccc4nc32)cc1
Inhibition [1]: 97%
Inhibition [2]: 16%
Inhibition [3]: 13%

COc1cc(C(=O)NC2CCN(Cc3ccccc3)CC2)ccc1-c1nc2c(Cl)cc(C(F)(F)F)cc2[nH]1
Inhibition [1]: 100%
Inhibition [2]: 56%
Inhibition [3]: 7%

Cc1ccc(Cn2nc(N3CCNCC3)ccc2=O)cc1NC(=O)Nc1ccc(-c2ccccc2)cc1.O=C(O)C(F)(F)F
Inhibition [1]: 94%
Inhibition [2]: 20%
Inhibition [3]: 46%

Cc1cccnc1CNc1nccc2c(C)c(C)[nH]c12.Cl
Inhibition [1]: 100%
Inhibition [2]: 28%
Inhibition [3]: 27%

O=C1c2ccccc2C(=O)N1c1ccc(S(=O)(=O)N2CCOCC2)cc1
Inhibition [1]: 94%
Inhibition [2]: 0%
Inhibition [3]: 0%

CC(=O)O.C[C@H](NC(=O)[C@H](Cc1ccccc1)NC(=O)OC(C)(C)C)C(=O)N[C@@H](CC1CCCCC1)C(O)CN (some centres not stated)
Inhibition [1]: 96%
Inhibition [2]: 64%
Inhibition [3]: 0%

COc1cc2nc(NCCc3ccccc3)nc(NCCc3ccccc3)c2cc1OC
Inhibition [1]: 100%
Inhibition [2]: 100%
Inhibition [3]: 99%

CCOc1cc(C(=O)N[C@@H](Cc2ccccc2)[C@H](O)CNCc2cc(OC)cc(OC)c2)cc(N2CCCS2(=O)=O)c1.Cl
Inhibition [1]: 94%
Inhibition [2]: 66%
Inhibition [3]: 0%

CCS(=O)(=O)O.Cc1cc(NC(=O)NC(=N)N)ccc1Cl
Inhibition [1]: 100%
Inhibition [2]: 15%
Inhibition [3]: 11%

COc1ccc2c(NN=Cc3cccnc3)ccnc2c1
Inhibition [1]: 97%
Inhibition [2]: 26%
Inhibition [3]: 3%

O=C(O)C(F)(F)F.c1ccc2c(c1)CN(Cc1ccsc1)CC1(CCN(Cc3c[nH]c4cnccc34)CC1)O2
Inhibition [1]: 87%
Inhibition [2]: 75%
Inhibition [3]: 38%

Nc1c2c(nc3ccc(C(=O)Nc4ccccc4)cc13)CCCC2
Inhibition [1]: 100%
Inhibition [2]: 78%
Inhibition [3]: 20%

COc1ccc2ncc(Cl)c([C@H](O)CN3CCC(NCc4cc5c(cn4)OCCO5)CC3)c2c1.Cl
Inhibition [1]: 100%
Inhibition [2]: 100%
Inhibition [3]: 10%

O=C(/C=C/c1ccc(Cl)c(Cl)c1)NCCCCCN1CCC(NC(=O)Nc2ccc(Cl)c(C(F)(F)F)c2)CC1
Inhibition [1]: 99%
Inhibition [2]: 19%
Inhibition [3]: 76%

Cc1cccc(-c2ccc(CNC3CCN(CC4Cn5c(=O)ccc6ccc(F)c4c65)CC3)cn2)c1.O=C(O)C(F)(F)F (configuration not stated)
Inhibition [1]: 90%
Inhibition [2]: 2%
Inhibition [3]: 0%

O=C(Nc1cccc(-c2ccc(-c3nc4cc(C(F)(F)F)ccc4[nH]3)s2)c1)c1cccnc1
Inhibition [1]: 100%
Inhibition [2]: 99%
Inhibition [3]: 74%

CN1CCN(c2ccc(Cl)cc2NC(=O)C2COc3ccccc3O2)CC1 (configuration not stated)
Inhibition [1]: 99%
Inhibition [2]: 44%
Inhibition [3]: 2%

COCc1nc(-c2ccccc2)nc(N2CCN(C(=O)NC(C)C)CC2)c1Cc1ccccc1F
Inhibition [1]: 96%
Inhibition [2]: 94%
Inhibition [3]: 35%

Cc1cccc2nc(-c3cccc(-c4ccc(NC(=O)C(C)(C)c5ccccn5)cc4)c3)[nH]c12
Inhibition [1]: 97%
Inhibition [2]: 4%
Inhibition [3]: 0%

O=C(NCCCN1CCOCC1)c1csc(Nc2ccc(Cl)c(Cl)c2)n1
Inhibition [1]: 92%
Inhibition [2]: 23%
Inhibition [3]: 5%

Cc1nc(N)nc(N)c1OCc1cccc2ccccc12.Cl
Inhibition [1]: 96%
Inhibition [2]: 11%
Inhibition [3]: 63%

FC(F)(F)c1ccc2c(C=Cc3ccncc3)c[nH]c2c1
Inhibition [1]: 98%
Inhibition [2]: 76%
Inhibition [3]: 0%

CCCCCN1CCCC(CNS(=O)(=O)c2cccc(C(=O)Nc3ccc(C(F)(F)F)cc3)c2)C1.O=C(O)C(F)(F)F (configuration not stated)
Inhibition [1]: 96%
Inhibition [2]: 2%
Inhibition [3]: 27%

CN(C)CCOc1cc(NC(=O)Nc2cccc([N+](=O)[O-])c2)ccc1I
Inhibition [1]: 100%
Inhibition [2]: 51%
Inhibition [3]: 8%
